# Reference: PubChem BioAssay (NCATS)
# A number with no mark means an inactive call. Results filed as inconclusive are left out. Entries that show only a call come without a potency. The source made the active and inactive calls. Unless noted, the call rests on the fitted dose curve; in most records, active means well fitted curve in the direction sought with a large enough effect; inconclusive means small, poorly fitted or top-dose-only effect, or another doubt; inactive means no such curve, though single readings can be large; an effect the other way counts as inactive or inconclusive.
# How the values were obtained:
# [1] = AP1 Signaling Pathway (AID 357; active means well fitted curve in either direction with a large enough effect, not every such curve was filed as active;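 further: ME-180 reporter cells stimulated with EGF at its EC50 level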); details: ME-180 AP-1-bla reporter, EGF-induced, beta-lactamase ratio, 5 h; at 7.69 µM (top of the series) unless noted
# Summary of the method: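 Titration-series screen for positive or negative modulators of EC50 EGF-induced signaling in ME-180 cells carrying an AP-1-driven beta-lactamase reporter. After 5 hours at 37 degrees Celsius, CCF4 460nm/530nm emission ratio gave %Activity; AC50 values derived.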
# [2] = target: Cytochrome P450 1A2 (Homo sapiens) (UniProt P05177); test: p450-cyp1a2 (AID 410; calls by dose curve; further: potency means the concentration at half of the fitted maximal effect)
# Summary of the method: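 O-Demethylation of luciferin 6' methyl ether by human CYP1A2 is monitored as luciferase luminescence. Substrate sits at Km (100uM); enzyme is 20nM. Values are scaled to 57 uM furafylline as maximal inhibition.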
# [3] = Stat Signaling Pathway (AID 446; active means well fitted curve in either direction with a large enough effect, not every such curve was filed as active;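 further: ME-180 cervical cancer cells given 40 pM IL-6 alongside compound; SIE-controlled beta-lactamase reporter measured as 460/530 nm FRET emission ratio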)
# Summary of the method: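 Normalization used AC90 stimulation (300 pM IL-6) and AC90 inhibition (125 nM pan-JAK inhibitor at 40 pM IL-6). The underlying signal is SIE-driven beta-lactamase in ME-180 cells after 5 h IL-6 exposure with compound.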
# [4] = target: Glucocorticoid receptor (Homo sapiens) (UniProt P04150); test: GR-GFP Redistribution (AID 450;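 active means compounds whose dose series gives a full or clear partial fitted curve of increased nuclear translocation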; further: potency means the concentration at half of the fitted maximal effect); details: U2OS GR-GFP nuclear translocation, laser cytometry, 2 h
# [5] = target: Glucocorticoid receptor (Homo sapiens) (UniProt P04150); test: GR-EFC Redistribution (AID 451; calls by dose curve; further: potency means the concentration at half of the fitted maximal effect); details: CHO-K1 GR-EFC translocation, beta-gal luminescence, 2 h
# Summary of the method: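 Translocation of GR-ED fusion to nuclear EA restores b-gal, read by luminescence after 1 h room-temperature detection. Engineered CHO-K1 biosensor cells, 1,000/well, exposed 2 h at 37 C to titrations up to 46 uM final.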
# [6] = target: Mitogen-activated protein kinase 10 (Mus musculus) (UniProt Q61831); test: JNK3 AlphaScreen Assay (AID 530; active means well fitted curve in either direction with a large enough effect, not every such curve was filed as active;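 further: kinase came from lysate of stimulated human HepG2 cells; signal reports phosphorylation of biotinylated GST-cJun 1-79 at Ser73 with 10 µM ATP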)
# Summary of the method: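 qHTS titrations with 15 min compound pre-incubation before adding ATP (10 uM final). Read-out: AlphaScreen of Ser73-phosphorylated biotin-GST-cJun using HepG2 lysate JNK3 activated by IL-1β and TNFα.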
# [7] = target: Guanine nucleotide-binding protein G(i) subunit alpha-1 (Homo sapiens) (UniProt P63096); test: qHTS Assay for Inhibitors of RGS12 GoLoco Motif Activity (Green Fluorophore) (AID 879);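 further: negative values mean loss of peptide binding seen as reduced polarization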
# Summary of the method: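 A drop in FITC polarization marked displacement of the FITC-tagged RGS12 GoLoco peptide (10 nM) from Gαi1 (50 nM). Compounds were incubated 10 min at room temperature in Tris pH 7.5 buffer containing 150 mM NaCl, 0.1 mM GDP and 0.05% NP40; unlabeled peptide titration served as control.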
# [8] = target: Cytochrome P450 2C9 (Homo sapiens) (UniProt P11712); test: qHTS Assay for Inhibitors and Substrates of Cytochrome P450 2C9 (AID 883); further: nearly all actives have a fitted effect of over 60% in size
# Summary of the method: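 Luminescent read-out of deoxyluciferin hydroxylation, normalized to 57uM sulphaphenazole (AC100). Reaction: 10nM enzyme, 100uM Luciferin-H (equal to KM), 25mM KPO4, 10 min compound preincubation, then 60 min with NADPH regeneration, both at 37C.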
# [9] = target: Cytochrome P450 3A4 (Homo sapiens) (UniProt P08684); test: qHTS Assay for Activators of Cytochrome P450 3A4 (AID 885); further: nearly all actives have a fitted effect of over 65% in size
# Summary of the method: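 Human CYP3A4 dealkylates Luciferin-PPXE to luciferin, which luciferase detection converts to light. Substrate was at its KM (25uM), buffer 200mM KPO4, reaction 60 min at RT.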
# [10] = target: Cytochrome P450 2D6 (Homo sapiens) (UniProt P10635); test: qHTS Assay for Inhibitors and Substrates of Cytochrome P450 2D6 (AID 891); further: potency means the concentration at half of the fitted maximal effect; nearly all actives have a fitted effect of over 60% in size
# Summary of the method: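 Luminescent read-out of luciferin formed by 5 nM human CYP2D6 demethylating 30 uM Luciferin-ME EGE (Km level) over 60 min at room temperature after NADPH regeneration addition. Data normalized to full inhibition by 1.43 uM quinidine.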
# [11] = qHTS Assay for Identification of Small Molecule Agonists for Hypoxia Response Element Signaling Pathway (AID 914; active means well fitted activation curve with a large enough effect in the signal ratio, with a control signal flat, not every such curve was filed as active; the % refers to the signal ratio); details: ME-180 (cervical carcinoma) HRE-bla reporter, beta-lactamase ratio, CoCl2, 17 h; activation: stronger effect = higher value
# Summary of the method: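 Cells were plated overnight, pin-dosed with compound in a titration series, co-stimulated with EC50 CoCl2 and incubated 17 hours at 37 degrees Celsius. CCF4 substrate was then loaded, and AC50 values came from the 460nm/530nm ratio.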
# [12] = qHTS Assay for Identification of Small Molecule Agonists for Thrombopoietin (TPO) Signaling Pathway (AID 917)
# Summary of the method: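 Ba/F3 (mouse) + hTPO receptor + GpIIb-promoter luciferase; IL-3 withdrawn overnight; compound + 26 pM TPO (EC50), 24 hrs, 37 C, 5% CO2; Steadylite luminescence, 10 min RT.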
# [13] = target: Muscarinic acetylcholine receptor M1 (Rattus norvegicus) (UniProt P08482); test: qHTS Assay for Antagonists of Acetylcholine Muscarinic M1 Receptor: Kinetic Measurement of Intracellular Calcium Response (AID 943); further: potency means the concentration at half of the fitted maximal effect; nearly all actives have a fitted effect of over 75% in size
# Summary of the method: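 Antagonism is measured as inhibition of the carbachol-evoked calcium rise in CHO cells transfected with rat M1. Cells are dye-loaded, exposed to compound for 10 min, then stimulated with 100 nM carbachol (EC80).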
# [14] = target: Pyruvate kinase (Leishmania mexicana) (UniProt Q27686); test: qHTS Validation Assay for Inhibitors of Leishmania Mexicana Pyruvate Kinase (AID 945)
# Summary of the method: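 The enzyme is a highly purified E451W mutant of LmPYK used at 0.2 nM. It converts 0.5 mM PEP and 0.1 mM ADP over 1 h at room temperature; product ATP is quantified by luciferase luminescence relative to DMSO controls.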
# [15] = target: Pyruvate kinase PKM (Homo sapiens) (UniProt P14618); test: qHTS Assay for Activators of Human Muscle Pyruvate Kinase (AID 954; active means well fitted curve in the direction sought with a large enough effect, not every such curve was filed as active)
# Summary of the method: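 Compound pinned into substrate mix (0.5 mM PEP, 0.1 mM ADP), then 0.1 nM PKM2 added; 1 h, RT. Stop/detection luciferase reagent added, luminescence read. Normalized to no-inhibition and no-enzyme or reference-inhibitor controls.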
# [16] = target: Alpha-galactosidase A (Homo sapiens) (UniProt P06280); test: Counterscreen for Glucocerebrosidase Inhibitors: qHTS Assay for Human alpha-Galactosidase at pH 4.5 (AID 992)
# Summary of the method: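 Steps: enzyme (2 nM final), then compound across 0.7 nM to 77 uM, then 80 uM fluorogenic galactopyranoside substrate; incubate 20 min at room temperature; quench at pH 10; measure fluorescence at 365/440 nm.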
# [17] = target: alpha-glucosidase (Oryza sativa, rice) (UniProt Q653V4); test: Counterscreen for Glucocerebrosidase Inhibitors: qHTS Assay for Rice alpha-Glucosidase at pH 5.0 (AID 997)
# Summary of the method: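 Endpoint fluorogenic assay at pH 5.0: compounds (0.7 nM to 77 uM) titrated against 4 nM rice enzyme and 400 uM 4-MU-alpha-glucoside for 20 min at room temperature; NaOH/glycine stop, read ex 365/em 440 nm, Hill-fitted AC50.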
# [18] = target: DNA repair nuclease/redox regulator APEX1 (Homo sapiens) (UniProt P27695); test: qHTS Validation Assay for Inhibitors of the Human Apurinic/apyrimidinic Endonuclease 1 (APE1) (AID 1705;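 further: TAMRA fluorescence gain over two minutes as APE1 cuts a quenched THF abasic duplex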)
# Summary of the method: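 Read-out: TAMRA fluorescence (525 nm ex, 598 nm em) from cleavage of a quenched THF abasic-site duplex, 50 nM final; activity taken as intensity change between third and first of three reads 60 s apart.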
# [19] = Counterscreen for APE1 Inhibitors: Fluorescent Dye Displacement Validation Assay (AID 1707)
# Summary of the method: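 Reaction mixture of 250 nM Thiazole Orange and 50 nM double-stranded abasic-site DNA was dispensed, compounds were pin-transferred, and fluorescence was read at endpoint (480 nm ex, 540 nm em). Reduced fluorescence indicated dye displacement by DNA binding.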
# [20] = target: Endonuclease 4 (Escherichia coli (strain K12)) (UniProt P0A6C1); test: Counterscreen for APE1 Inhibitors: qHTS Validation Assay for Inhibitors of Endonuclease IV (AID 1708)
# Summary of the method: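 Incision of a double-stranded 50 nM TAMRA/BHQ-2 abasic substrate was followed kinetically (525/598 nm, reads every 60 s) after 15 min enzyme–compound preincubation with 2 nM EndoIV in pH 7.5 Tris buffer with MgCl2, DTT and Tween-20; concentration-response format.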
# [21] = qHTS for differential inhibitors of proliferation of Plasmodium falciparum line 7G8 (AID 1815);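 further: potency means the concentration at half of the fitted maximal effect; parasite growth measured after three days of incubation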
# [22] = qHTS for differential inhibitors of proliferation of Plasmodium falciparum line GB4 (AID 1816); details: Potency: Plasmodium falciparum GB4 proliferation inhibition;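 further: potency means the concentration at half of the fitted maximal effect; parasite growth measured after 72 h incubation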
# [23] = qHTS for differential inhibitors of proliferation of Plasmodium falciparum line 3D7 (AID 1876); further: potency means the concentration at half of the fitted maximal effect
# [24] = qHTS for differential inhibitors of proliferation of Plasmodium falciparum line W2 (AID 1883); details: Potency: Plasmodium falciparum W2 proliferation inhibition;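 further: potency means the concentration at half of the fitted maximal effect; parasites grown with compound for 72 h before lysis and staining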
# [25] = target: Ferritin light chain (Equus caballus) (UniProt P02791); test: qHTS Validation Assay for Identification of Novel General Anesthetics (AID 2323)
# Summary of the method: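 10 uM horse-spleen apoferritin + 1-AMA (50% saturated, PBS); cpd pin-transferred, 10 min RT. Ex 380/Em 535 nm endpoint. Activity normalized between free 1-AMA and 1-AMA/apoferritin; 4-parameter Hill fit of concentration-response.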
# [26] = target: ATP-dependent DNA helicase Q1 (Homo sapiens) (UniProt P46063); test: qHTS Validation Assay for Inhibitors of RecQ-Like Dna Helicase 1 (RECQ1) (AID 2353)
# Summary of the method: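 RECQ1T1 50 nM; forked duplex (20 bp + 30-nt ss tails) 200 nM, ATP 2 mM final; pH 8.0, 2 mM MgCl2, 2.5 ug/ml poly(dI-dC); 15 min compound preincubation; discontinuous kinetic read over 2 h at RT.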
# [27] = target: RecQ-like DNA helicase BLM (Homo sapiens) (UniProt P54132); test: qHTS Validation Assay for Inhibitors of Bloom's syndrome helicase (BLM) (AID 2364)
# Summary of the method: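 Forked 20-bp duplex substrate (200 nM, TAMRA/BHQ-2) plus 2 mM ATP added after 15 min compound preincubation with 50 nM enzyme, pH 8.0, poly(dI-dC) 2.5 ug/ml. Strand separation followed by fluorescence (525/598 nm) over 2 h, normalized to enzyme-free and DMSO controls.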
# [28] = Validation screen for small molecules that induce DNA re-replication in MCF 10A normal breast cells (AID 463097); further: nearly all actives have a fitted effect of over 60% in size
# Summary of the method: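 250 MCF 10A cells/well; compound pin-transferred; 48 hr, 37 C, 5% CO2; Hoechst 40 min; imaged 405/500-530 nm. Hits = more high-intensity nuclei.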
# [29] = Quantitative high throughput screen for delayed death inhibitors of the malarial parasite plastid, 48 hour incubation (AID 488752); further: nearly all actives have a fitted effect of over 65% in size
# Summary of the method: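 First, compound was pinned into RPMI 1640 medium containing 0.5% Albumax. Next, reporter-parasite-infected erythrocytes were added to 2% hematocrit and 0.1% parasitemia. After 48 h at 37 C under 5% CO2, luciferase detection reagent was added and luminescence read.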
# [30] = target: Transient receptor potential cation channel subfamily V member 1 (Homo sapiens) (UniProt Q8NER1); test: HTS Assay for Compounds that Act as Enhancers of the Vanilloid Receptor 1 (AID 488979)
# Summary of the method: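 Calcium influx kinetics via Fluo-8 (480/520 nm) in TRPV1-expressing cells, 2000/well cultured overnight at 35.5C. Compound-alone read 3 min (agonist phase), followed by EC20 capsaicin challenge for 2 min (enhancer phase).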
# [31] = target: Thyrotropin receptor (Homo sapiens) (UniProt P16473); test: qHTS Assay for Antagonists of the Thyroid Stimulating Hormone Receptor (AID 488980)
# Summary of the method: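 TSHR-HEK293 cells; 70 uM RO 20-1724 PDE inhibitor; compound + EC80 TSH (4 nM final); anti-cAMP cryptate antibody/cAMP-d2 in lysis buffer, 30 min RT; HTRF 665/620 nm read.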
# [32] = target: Thyrotropin-releasing hormone receptor (Homo sapiens) (UniProt P34981); test: qHTS for Small Molecule Agonists and Allosteric Enhancers of Human TRH Receptor: Validation Screen for Agonists (AID 493127;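 active means calcium activation more than 3 SD above the typical response in the agonist read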;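 further: intracellular calcium rise by fluo-8 fluorescence before TRH EC20 addition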); details: TRH receptor agonist cell assay; at 2 µM; stronger effect = higher value
# Summary of the method: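 Compounds are added by online pintool to dye-loaded TRHR cells while fluorescence is recorded every second. A rise in calcium signal during the agonist read marks activation; a later 10 nM TRH addition (EC20) serves the separate enhancer mode.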
# [33] = target: Galactokinase (Homo sapiens) (UniProt P51570); test: qHTS Validation Assay for Inhibitors of Human Galactokinase (GALK) (AID 493189)
# Summary of the method: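 Luminescence from leftover ATP (Kinase-Glo Plus, 10 min) served as read-out after a 1 h room-temperature reaction of 5 nM GALK, 100 uM galactose and 35 uM ATP at pH8.0.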
# [34] = Validation screen for small molecules that induce DNA re-replication in SW480 colon adenocarcinoma cells (AID 504364)
# Summary of the method: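 Image-based qHTS: compounds were incubated with SW480 cells for 48 hr, nuclei stained with Hoechst, and per-nucleus fluorescence intensity scanned to flag cells with excess DNA content.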
# [35] = target: Voltage-gated inwardly rectifying potassium channel KCNH2 (Homo sapiens) (UniProt Q12809); test: qHTS Assay for Small Molecule Inhibitors of the Human hERG Channel Activity (AID 588834);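 further: potency means the concentration at half of the fitted maximal effect; lower thallium flux fluorescence means stronger hERG block; nearly all actives have a fitted effect of over 50% in size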
# Summary of the method: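 Thallium-flux (FluxOR) read-out on FDSS: fluorescence read 10 s before and 2 min after stimulation buffer. hERG-BacMam-transduced U2OS cells, compound exposure about 10 min. AC50 by standard Hill equation.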
# Sequence of Glucocorticoid receptor (Homo sapiens) (P04150 whole entry, looked up, the tested form may be a part): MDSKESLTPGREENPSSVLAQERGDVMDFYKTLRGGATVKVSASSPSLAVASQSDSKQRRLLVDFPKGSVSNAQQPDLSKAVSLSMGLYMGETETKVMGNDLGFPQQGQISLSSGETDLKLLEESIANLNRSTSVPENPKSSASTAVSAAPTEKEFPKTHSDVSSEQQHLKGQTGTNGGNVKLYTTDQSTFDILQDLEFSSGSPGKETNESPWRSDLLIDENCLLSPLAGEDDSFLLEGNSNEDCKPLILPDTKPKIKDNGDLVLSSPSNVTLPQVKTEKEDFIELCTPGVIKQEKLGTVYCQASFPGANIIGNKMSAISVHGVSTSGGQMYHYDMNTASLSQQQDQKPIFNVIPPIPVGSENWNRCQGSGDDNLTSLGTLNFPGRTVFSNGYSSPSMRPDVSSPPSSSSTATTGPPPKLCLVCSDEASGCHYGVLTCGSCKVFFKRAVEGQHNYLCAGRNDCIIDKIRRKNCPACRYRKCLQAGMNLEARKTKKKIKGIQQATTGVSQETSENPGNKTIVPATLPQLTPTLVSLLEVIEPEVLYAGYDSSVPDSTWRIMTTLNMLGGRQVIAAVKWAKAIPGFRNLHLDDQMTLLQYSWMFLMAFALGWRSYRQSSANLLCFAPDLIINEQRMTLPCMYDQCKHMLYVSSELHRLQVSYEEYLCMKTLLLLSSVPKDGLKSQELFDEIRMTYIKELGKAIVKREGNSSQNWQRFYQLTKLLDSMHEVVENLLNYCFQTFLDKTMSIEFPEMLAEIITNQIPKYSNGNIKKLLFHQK
# Sequence of ATP-dependent DNA helicase Q1 (Homo sapiens) (P46063 whole entry, looked up): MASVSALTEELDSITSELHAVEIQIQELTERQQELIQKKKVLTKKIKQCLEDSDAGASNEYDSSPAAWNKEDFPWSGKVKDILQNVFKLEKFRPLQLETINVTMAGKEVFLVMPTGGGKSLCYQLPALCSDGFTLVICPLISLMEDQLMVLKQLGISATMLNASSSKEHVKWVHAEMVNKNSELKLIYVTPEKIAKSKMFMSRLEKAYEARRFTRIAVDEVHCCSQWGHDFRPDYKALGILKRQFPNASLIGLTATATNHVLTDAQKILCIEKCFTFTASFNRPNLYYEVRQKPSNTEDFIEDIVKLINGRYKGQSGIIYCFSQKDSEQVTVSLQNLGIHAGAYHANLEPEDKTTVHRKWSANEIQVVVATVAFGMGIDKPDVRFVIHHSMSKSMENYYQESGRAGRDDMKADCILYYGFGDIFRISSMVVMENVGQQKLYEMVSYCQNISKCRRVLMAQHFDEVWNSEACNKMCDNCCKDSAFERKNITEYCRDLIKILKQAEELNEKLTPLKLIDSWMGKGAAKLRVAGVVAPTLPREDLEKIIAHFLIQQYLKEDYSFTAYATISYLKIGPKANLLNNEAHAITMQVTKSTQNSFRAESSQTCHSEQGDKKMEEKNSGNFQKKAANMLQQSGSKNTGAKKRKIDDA
# Sequence of Transient receptor potential cation channel subfamily V member 1 (Homo sapiens) (Q8NER1 whole entry, looked up): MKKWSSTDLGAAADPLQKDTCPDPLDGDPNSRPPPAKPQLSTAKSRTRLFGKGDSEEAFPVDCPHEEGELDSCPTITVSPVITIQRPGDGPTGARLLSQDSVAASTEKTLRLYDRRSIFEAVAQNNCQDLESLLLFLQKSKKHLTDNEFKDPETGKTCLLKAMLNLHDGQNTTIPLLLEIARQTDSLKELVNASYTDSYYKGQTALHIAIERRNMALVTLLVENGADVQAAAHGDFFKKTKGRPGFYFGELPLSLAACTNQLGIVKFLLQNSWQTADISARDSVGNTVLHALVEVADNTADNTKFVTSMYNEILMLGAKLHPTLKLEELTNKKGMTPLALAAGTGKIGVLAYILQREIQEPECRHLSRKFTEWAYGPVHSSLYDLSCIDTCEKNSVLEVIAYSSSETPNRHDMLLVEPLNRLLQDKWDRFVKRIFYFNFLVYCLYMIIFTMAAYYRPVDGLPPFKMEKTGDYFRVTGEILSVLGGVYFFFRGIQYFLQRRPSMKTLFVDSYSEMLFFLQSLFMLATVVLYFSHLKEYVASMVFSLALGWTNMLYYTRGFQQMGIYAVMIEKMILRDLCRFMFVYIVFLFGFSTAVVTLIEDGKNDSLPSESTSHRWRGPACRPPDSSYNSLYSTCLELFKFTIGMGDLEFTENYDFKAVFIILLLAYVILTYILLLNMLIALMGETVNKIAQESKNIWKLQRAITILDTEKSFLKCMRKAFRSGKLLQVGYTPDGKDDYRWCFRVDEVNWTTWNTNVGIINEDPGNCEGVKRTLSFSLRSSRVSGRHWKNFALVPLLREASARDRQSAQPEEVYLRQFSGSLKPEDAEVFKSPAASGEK
# Sequence of Pyruvate kinase PKM (Homo sapiens) (P14618 whole entry, looked up): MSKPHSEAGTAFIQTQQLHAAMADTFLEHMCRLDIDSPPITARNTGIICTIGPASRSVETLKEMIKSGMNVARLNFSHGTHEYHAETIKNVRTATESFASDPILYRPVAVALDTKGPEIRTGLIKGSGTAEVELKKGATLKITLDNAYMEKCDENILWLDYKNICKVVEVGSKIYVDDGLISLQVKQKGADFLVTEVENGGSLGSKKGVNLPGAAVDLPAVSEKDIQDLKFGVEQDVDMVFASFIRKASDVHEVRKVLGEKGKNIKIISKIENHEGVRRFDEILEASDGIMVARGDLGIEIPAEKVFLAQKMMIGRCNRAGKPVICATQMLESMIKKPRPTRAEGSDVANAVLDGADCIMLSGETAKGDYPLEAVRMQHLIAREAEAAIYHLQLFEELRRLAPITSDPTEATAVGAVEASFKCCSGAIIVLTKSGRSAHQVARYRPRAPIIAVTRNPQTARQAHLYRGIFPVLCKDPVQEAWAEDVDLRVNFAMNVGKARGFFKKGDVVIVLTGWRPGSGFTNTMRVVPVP
# Sequence of Cytochrome P450 2C9 (Homo sapiens) (P11712 whole entry, looked up): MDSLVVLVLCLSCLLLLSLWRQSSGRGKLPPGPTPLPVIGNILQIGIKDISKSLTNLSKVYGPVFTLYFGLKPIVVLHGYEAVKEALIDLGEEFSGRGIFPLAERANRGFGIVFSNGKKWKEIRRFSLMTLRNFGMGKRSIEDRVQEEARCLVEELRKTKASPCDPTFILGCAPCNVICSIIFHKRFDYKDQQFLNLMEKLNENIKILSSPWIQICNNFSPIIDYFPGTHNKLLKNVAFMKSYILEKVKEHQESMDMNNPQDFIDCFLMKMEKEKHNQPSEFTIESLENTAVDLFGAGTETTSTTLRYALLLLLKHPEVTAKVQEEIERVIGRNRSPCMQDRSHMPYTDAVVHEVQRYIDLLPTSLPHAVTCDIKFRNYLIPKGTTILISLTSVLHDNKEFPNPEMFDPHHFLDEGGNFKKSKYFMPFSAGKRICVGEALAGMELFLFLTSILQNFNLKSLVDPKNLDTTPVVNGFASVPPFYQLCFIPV
# Sequence of Guanine nucleotide-binding protein G(i) subunit alpha-1 (Homo sapiens) (P63096 whole entry, looked up): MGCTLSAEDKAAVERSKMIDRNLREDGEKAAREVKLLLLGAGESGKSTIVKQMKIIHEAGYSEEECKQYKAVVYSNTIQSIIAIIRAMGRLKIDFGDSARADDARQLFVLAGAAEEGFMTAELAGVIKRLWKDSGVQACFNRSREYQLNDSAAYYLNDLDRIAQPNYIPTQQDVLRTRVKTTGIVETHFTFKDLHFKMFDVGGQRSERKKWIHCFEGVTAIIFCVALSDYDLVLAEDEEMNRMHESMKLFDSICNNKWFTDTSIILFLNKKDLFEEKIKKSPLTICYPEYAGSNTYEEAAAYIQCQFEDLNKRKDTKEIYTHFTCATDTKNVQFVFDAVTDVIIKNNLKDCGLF
# Sequence of Muscarinic acetylcholine receptor M1 (Rattus norvegicus) (P08482 whole entry, looked up): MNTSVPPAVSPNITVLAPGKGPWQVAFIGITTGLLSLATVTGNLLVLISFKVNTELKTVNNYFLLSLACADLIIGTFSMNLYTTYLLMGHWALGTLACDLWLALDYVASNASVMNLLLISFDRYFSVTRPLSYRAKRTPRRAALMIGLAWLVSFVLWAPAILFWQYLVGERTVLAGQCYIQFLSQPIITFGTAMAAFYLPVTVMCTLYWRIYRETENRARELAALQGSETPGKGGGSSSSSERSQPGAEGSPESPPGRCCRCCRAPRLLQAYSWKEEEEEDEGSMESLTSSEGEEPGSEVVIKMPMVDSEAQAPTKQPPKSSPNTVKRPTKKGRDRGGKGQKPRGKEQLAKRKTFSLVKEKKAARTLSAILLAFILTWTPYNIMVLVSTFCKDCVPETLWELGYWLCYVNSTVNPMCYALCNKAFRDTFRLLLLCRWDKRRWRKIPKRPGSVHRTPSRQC
# Sequence of Galactokinase (Homo sapiens) (P51570 whole entry, looked up): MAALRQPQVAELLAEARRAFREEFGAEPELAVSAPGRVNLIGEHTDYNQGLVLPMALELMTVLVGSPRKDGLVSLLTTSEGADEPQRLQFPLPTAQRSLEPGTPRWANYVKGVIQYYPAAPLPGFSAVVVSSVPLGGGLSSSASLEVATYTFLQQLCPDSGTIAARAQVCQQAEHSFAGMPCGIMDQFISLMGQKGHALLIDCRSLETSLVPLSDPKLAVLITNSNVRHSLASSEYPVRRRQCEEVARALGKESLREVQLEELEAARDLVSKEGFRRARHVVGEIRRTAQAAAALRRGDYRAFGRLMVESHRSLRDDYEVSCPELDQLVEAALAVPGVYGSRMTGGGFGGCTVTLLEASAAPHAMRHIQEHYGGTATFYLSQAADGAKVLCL
# Sequence of Cytochrome P450 1A2 (Homo sapiens) (P05177 whole entry, looked up): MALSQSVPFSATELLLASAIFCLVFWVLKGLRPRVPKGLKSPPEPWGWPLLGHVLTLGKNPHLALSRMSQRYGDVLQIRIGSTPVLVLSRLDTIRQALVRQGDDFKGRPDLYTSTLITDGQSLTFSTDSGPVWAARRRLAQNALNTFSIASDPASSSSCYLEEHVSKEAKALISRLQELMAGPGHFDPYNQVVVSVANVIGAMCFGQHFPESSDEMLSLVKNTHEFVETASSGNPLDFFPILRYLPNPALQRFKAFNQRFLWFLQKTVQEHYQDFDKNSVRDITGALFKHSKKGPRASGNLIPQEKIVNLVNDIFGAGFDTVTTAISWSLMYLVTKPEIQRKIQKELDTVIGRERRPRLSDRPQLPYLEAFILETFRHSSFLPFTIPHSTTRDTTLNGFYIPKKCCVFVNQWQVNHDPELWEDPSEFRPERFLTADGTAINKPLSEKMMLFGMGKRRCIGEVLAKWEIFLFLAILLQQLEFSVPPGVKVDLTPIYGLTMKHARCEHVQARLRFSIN
structure (smiles),measurement,setting,value
CCCCN1CCC(COC(=O)c2cc(Cl)c(N)c3c2OCCO3)CC1,"activity change, negative = inhibition",[1],-2.87% [at 38 µM]
same,Potency,[2],12.6 µM (active)
same,outcome,[3],inactive
same,Potency,[4],> 46 µM
same,Potency,[5],> 46 µM
same,Potency,[6],inactive
same,Potency,[7],inactive
same,Potency,[8],inactive
same,outcome,[9],inactive
same,Potency,[10],1.26 µM (active)
same,activation,[11],7.22%
same,outcome,[12],inactive
same,Potency,[13],5.62 µM (active)
same,outcome,[14],inactive
same,outcome,[15],inactive
same,outcome,[16],inactive
same,outcome,[17],inactive
same,Potency,[18],inactive
same,outcome,[19],inactive
same,Potency,[20],inactive
same,Potency,[21],10 µM (active)
same,Potency,[22],12.6 µM (active)
same,Potency,[23],8.91 µM (active)
same,Potency,[24],7.08 µM (active)
same,outcome,[25],inactive
same,outcome,[26],inactive
same,Potency,[27],inactive
same,Potency,[28],inactive
same,Potency,[29],inactive
same,outcome,[30],inactive
same,outcome,[31],inactive
same,activation,[32],1.19%
same,outcome,[33],inactive
same,Potency,[34],inactive
same,Potency,[35],2.24 µM (active)
